The panel holds about 83,000 compounds, 20% with a hit somewhere; the sample as a whole holds those more often.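 The test compound was applied at a single concentration to cells in 96-well plates for 48 hours, and percent growth was recorded.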 A number with no mark means an inactive call. The source made the active and inactive calls. How the source made its calls: active means growth percent below 10; inactive means the rest.

Assay in all cases: NCI-60 one-dose screen, 48 h (100 = growth as untreated, 0 = no growth, -100 = all killed)
Test [1] concerns T-47D breast. To be noted: 10 µM.
Test [2] deals with BT-549 breast. To be noted: 10 µM.
Test [3] concerns MDA-MB-435 melanoma. The note with it: 10 µM.
Test [4] has as its system SW-620 colon. To be noted: 10 µM.
In test [5] the test system is MCF7 breast. The note with it: 10 µM unless noted.
For test [6], the system named is HCT-116 colon. To be noted: 10 µM.
Test [7] relates to HCC-2998 colon. The note with it: 10 µM.
In test [8] the test system is KM12 colon. The note with it: 10 µM.

As to `COc1cc(-c2ccc(NC(=O)NC3CC3)c(OC)c2)ccc1NC(=O)NC1CC1`, the growth in test [1] is 82.8%; in test [2], 89.5%; in test [3], 99.4%; in test [4], 66.8%; in test [5], 72.4%; in test [6], 36.9%. Further, the growth in test [7] was 68.2%; in test [8], 71.8%.

As to `COCCOC(=O)c1ccc(C(C)C)cc1`, the growth in test [1] is 85%; in test [2] it was 98.5%; in test [3], 102%; in test [4], 104%; in test [5], 95.6%; in test [6], 100%. Moreover, the growth in test [7] was 103%; in test [8] it was 101%.

For the molecule `O=c1cc(-c2ccccc2)oc2c1ccc1ccccc12`, the growth is 72% in test [1]; 97.6% in test [2]; 88.6% in test [3]; 99.2% in test [4]; 67.3% in test [5]; 85.5% in test [6]. Further, the growth in test [7] and in test [8] was 98.8% throughout.

For the molecule `Clc1ccc(-c2nnc(-c3cccc4ccccc34)o2)cc1`, the growth is 53.4% in test [1]; 104% in test [2]; 96% in test [3]; 93% in test [4]; 32.2% in test [5]; 93.9% in test [6]. The growth in test [7] is 104%; in test [8], 102%.

As to `CC(=O)OCCO`, the growth is 109% in test [1]; 109% in test [2]; 107% in test [3]; 107% in test [4]; 96.9% in test [5]; 103% in test [6]. For the same molecule, the growth in test [7] is 111%; in test [8], 108%.

Turning to `S=c1sc2ccccc2n1CN1CCCCC1`, the growth in test [1] was 100%; in test [2] it was 90.3%; in test [3], 104%; in test [4] it was 90%; in test [5], 115%; in test [6], 102%. Also, the growth is 116% in test [7] and 98.4% in test [8].

Take `O=C(CN1CCNCC1)N1CCOCC1`: the growth is 102% in test [1]; 113% in test [2]; 109% in test [3]; 108% in test [4]; 97.8% in test [5]; 103% in test [6]. The growth in test [7] and in test [8] was 108% in each case.

`Nc1ccccc1SC(CC(=O)c1ccccc1)c1c(Cl)cccc1Cl` (stereo unspecified): the growth in test [1] is 69.4%; in test [2], 68%; in test [3], 39.7%; in test [4] it was 10.2%; in test [5] it was 14.8%; in test [6] it was -29.7% (active). For the same molecule, the values for the growth in test [7] and in test [8] were 86.9% and 33.1%, respectively.

On to `CCCCC1(CC)COC(CCC)OC1` (stereo unspecified), for which the growth in test [1] is 104%; in test [2], 106%; in test [3] it was 118%; in test [4], 110%; in test [5], 96.6%; in test [6], 98.8%. The growth was 98.1% in test [7] and 104% in test [8].

Regarding `Cc1ccc(C(O)C2CC2)cc1` (stereo unspecified), the growth is 97.4% in test [1]; 107% in test [2]; 103% in test [3]; 100% in test [4]; 104% in test [5]; 107% in test [6]. In addition, the growth in test [7] is 113%; in test [8] it was 107%.

On to `COc1cc(CCN=Cc2ccccc2O)c([N+](=O)[O-])cc1OC`, for which the growth in test [1] is 97.9%; in test [2], 91.2%; in test [3], 110%; in test [4], 104%; in test [5] it was 104%; in test [6], 95%. Moreover, the growth was 101% in test [7] and 107% in test [8].

Consider `O=C1c2ccccc2C(=O)c2c1ccc(C(=O)O)c2[N+](=O)[O-]`, for which the growth in test [1] was 105%; in test [2], 95.5%; in test [3] it was 118%; in test [4], 102%; in test [5], 89.9%; in test [6] it was 104%. Also, the growth in test [7] was 106%; in test [8], 101%.

`CC(=O)/C(Cc1ccccc1)=N/O`: the growth was 89.8% in test [1]; 90.8% in test [2]; 103% in test [3]; 98.4% in test [4]; 94.5% in test [5]; 87.4% in test [6]. For the same molecule, the growth in test [7] is 111%; in test [8], 105%.

For `O=C(Nc1cc(-c2ccccc2)[nH]n1)c1ccc(Cl)cc1`, the growth in test [1] was 74.1%; in test [2], 83.5%; in test [3], 86.4%; in test [4], 86.1%; in test [5], 87.6%; in test [6], 72.3%. Besides, the growth in test [7] was 100%; in test [8], 48.6%.

Turning to `COc1cc2c(cc1OC)[C@H](C(=O)O)[C@@H](c1ccc(OC(C)C)c(OC)c1)N(C)C2=O`, the growth in test [1] is 96%; in test [2], 91.6%; in test [3], 101%; in test [4], 109%; in test [5], 108%; in test [6] it was 101%. Besides, the growth in test [7] was 108%; in test [8], 107%.

`CC1C(=O)c2ccccc2CC1C(=O)O` (stereo unspecified): the growth in test [1] is 102%; in test [2] it was 105%; in test [3], 108%; in test [4], 115%; in test [5], 99.3%; in test [6], 110%. Moreover, the results for the growth in test [7] and in test [8] were 89.7% and 123%, respectively.

With `C=CCOC(=O)C(=O)OCC=C`, the growth is 93.9% in test [1]; 101% in test [2]; 120% in test [3]; 103% in test [4]; 101% in test [5]; 101% in test [6]. Also, the growth was 107% in test [7] and 102% in test [8].

For the origin of these results see PubChem BioAssay (NCI).
